According to PMC4336329 (PLoS ONE, 2015):
The whole screen tested about 310,000 compounds, of which about 14,000 (4.5%) showed an effect of 50% or more. The effect is printed as a negative number. This is one part of a sample in which strong results are shown more often than they occur.

target: human ether-à-go-go-related gene (hERG) potassium channel (human, UniProt Q12809); test: primary screen, population patch clamp on CHO cells stably expressing hERG; higher = less effect of the substance
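Further: peak tail current of the secondary pulse compared with the same well before compound.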

Chain of human ether-à-go-go-related gene (hERG) potassium channel (Q12809 whole entry, looked up): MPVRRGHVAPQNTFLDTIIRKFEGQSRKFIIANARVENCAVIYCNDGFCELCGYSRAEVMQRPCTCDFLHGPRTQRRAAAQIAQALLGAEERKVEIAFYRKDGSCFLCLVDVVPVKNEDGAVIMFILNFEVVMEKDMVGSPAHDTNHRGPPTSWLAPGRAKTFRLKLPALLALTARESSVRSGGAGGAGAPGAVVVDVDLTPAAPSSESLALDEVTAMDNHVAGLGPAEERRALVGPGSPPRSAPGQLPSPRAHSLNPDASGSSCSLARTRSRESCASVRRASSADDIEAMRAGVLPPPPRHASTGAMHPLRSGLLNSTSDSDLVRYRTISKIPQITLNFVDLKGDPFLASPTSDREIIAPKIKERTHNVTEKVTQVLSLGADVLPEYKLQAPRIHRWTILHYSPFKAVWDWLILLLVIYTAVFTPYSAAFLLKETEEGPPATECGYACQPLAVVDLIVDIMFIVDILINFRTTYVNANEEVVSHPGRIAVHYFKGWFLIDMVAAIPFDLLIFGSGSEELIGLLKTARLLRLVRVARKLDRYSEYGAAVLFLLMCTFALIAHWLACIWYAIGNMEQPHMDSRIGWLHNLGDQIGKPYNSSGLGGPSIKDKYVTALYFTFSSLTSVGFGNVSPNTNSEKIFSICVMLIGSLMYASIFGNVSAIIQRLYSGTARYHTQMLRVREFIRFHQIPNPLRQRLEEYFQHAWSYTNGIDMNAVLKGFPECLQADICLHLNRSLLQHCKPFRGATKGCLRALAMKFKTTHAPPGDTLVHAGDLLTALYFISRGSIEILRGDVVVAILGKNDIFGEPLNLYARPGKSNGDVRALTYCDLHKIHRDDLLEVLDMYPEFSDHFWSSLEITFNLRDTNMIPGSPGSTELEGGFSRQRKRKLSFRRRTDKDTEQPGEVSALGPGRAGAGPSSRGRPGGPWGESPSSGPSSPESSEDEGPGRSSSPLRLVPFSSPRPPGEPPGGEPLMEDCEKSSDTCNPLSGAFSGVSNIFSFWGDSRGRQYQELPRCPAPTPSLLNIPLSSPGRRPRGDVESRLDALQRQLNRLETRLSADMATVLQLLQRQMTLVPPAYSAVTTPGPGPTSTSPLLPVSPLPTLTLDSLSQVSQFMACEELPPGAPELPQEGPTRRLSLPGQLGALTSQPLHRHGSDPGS

Row | SMILES | hERG current change (%, negative = inhibition) at 10uM
1 | O=CN1CCCN(Cc2nc(-c3cccc(Cl)c3)no2)CC1 | -13.3%
2 | Cc1ccc(C(=O)N2CCc3ccccc32)cc1 | -7.42%
3 | COc1cccc(CNC(=O)C2CCC(=O)N(CCc3cccc(F)c3)C2)c1 (stereo not drawn) | -13%
4 | CCc1ccc(NC(=O)c2sccc2-n2cccc2)cc1 | -7.29%
5 | COC(=O)N(NC(=O)C(O)(c1ccccc1)c1ccccc1)c1ccccc1 | 9.59%
6 | CC(C)N(C(=O)/C=C/c1cccc([N+](=O)[O-])c1)C(C)C | -13.8%
7 | CC(NC(=O)c1ccc(Cl)c(S(=O)(=O)N2CCCCCC2)c1)c1cccnc1 (stereo not drawn) | -52.3%
8 | CCS(=O)(=O)N1CCC(C(=O)OCC(=O)c2ccc(Br)cc2)CC1 | 3.45%
9 | O=C(O)/C=C/c1cn(-c2ccccc2)nc1-c1ccc2c(c1)OCCO2 | 10.1%
10 | Cc1ccc(Cl)cc1N1CCN(C(=O)c2cc3c(=O)[nH]c4ccccc4c3n2C)CC1 | 8.91%
11 | CCCCOc1ccc(/C(O)=C2/C(=O)C(=O)N(CCCOC)C2c2ccncc2)cc1 (stereo not drawn) | 18.2%
12 | Oc1ccc(-c2nnc(SCc3ccccc3)o2)cc1 | -8.15%
13 | COc1cccc(CN2CCN(C(=O)c3ccc(-c4ccccc4)cc3)CC2)c1OC.O=C(O)C(=O)O | -5.41%
14 | Cc1ccsc1/C=N/NC(=O)CN1CCN(S(=O)(=O)c2ccc(Br)cc2)CC1 | -41.7%
15 | CSc1ncccc1C(=O)OCC(=O)c1ccc(S(=O)(=O)N2CCCCC2)cc1 | 23.5%
16 | Cl.NS(=O)(=O)c1ccc(CCNCc2cccnc2)cc1 | 18.4%
17 | COc1ccc(-n2ncc3c2CC(C)(C)CC3NC(=O)CCn2cncn2)cc1 (stereo not drawn) | -42.2%
18 | O=C(CN1CCN(S(=O)(=O)N2CCOCC2)CC1)Nc1cc(Cl)ccc1Cl | -55.2%
19 | O=C(NCc1nnc2c3ccccc3c(-c3ccccc3)nn12)c1ccc(Cl)cc1 | -52.4%
20 | O=c1cc(NC2CCCCCC2)[nH]c(=O)[nH]1 | 4.69%
21 | Cc1ccc(S(=O)(=O)N2CCN(CC(=O)N/N=C/c3ccc(Br)s3)CC2)cc1 | -49%
22 | CC(C)Oc1ccc(CN2CCC(n3nccc3NC(=O)CCc3ccccc3)CC2)cc1 | -82.3%

Row | SMILES | hERG current change (%, negative = inhibition) at 10uM
23 | COc1ccc2cc3cc(C(=O)NCc4ccccn4)oc3nc2c1 | 12.1%
24 | Cc1nc2c(-c3ccc(F)cc3)cnn2c(N)c1-c1ccc(F)cc1 | 23.3%
25 | O=C(OCC(=O)N1CCN(C(=O)c2ccco2)CC1)c1cc(-c2cccc(Br)c2)nc2ccccc12 | -19.6%
26 | CC12CCC(C(=O)O)(c3nc4cc([N+](=O)[O-])ccc4nc31)C2(C)C (stereo not drawn) | -1.75%
27 | COCc1ccc(C(=O)N2CCCC(N(C)Cc3ccccc3)C2)s1 (stereo not drawn) | -8.86%
28 | COc1cc(/C=C/C(=O)OCC(=O)N2CCN(C(=O)c3ccco3)CC2)ccc1O | 2.55%
29 | O=C(Nc1ccc(F)cc1)C(c1ccccc1)N1CCN(S(=O)(=O)c2ccccc2)CC1 (stereo not drawn) | -5.63%
30 | N#Cc1ccc(Oc2ccc(S(=O)(=O)N3CCCC3)cn2)cc1 | -35.8%
31 | COc1ccc(-n2nnc3c(SCC(=O)N4CCCc5ccccc54)ncnc32)cc1 | 13.6%
32 | CC(=O)c1ccc(C(=O)N2CCC(CO)(Cc3cccc(C(F)(F)F)c3)CC2)cc1 | -74.6%
33 | CC1=CC(c2ccc(Cl)cc2)n2nc(NS(=O)(=O)c3ccc(C)cc3)nc2N1 (stereo not drawn) | -19.7%
34 | CCC(=O)N1CCN(c2ccc(Cl)cc2NC(=O)Cc2ccc(Cl)cc2)CC1 | -54.5%
35 | Cc1ccc(S(=O)(=O)N(C)C)cc1NC(=O)C(C)OC(=O)C1CCCC1 (stereo not drawn) | -61.2%
36 | CC1C(=O)C(C)C(c2ccc([N+](=O)[O-])cc2)NC1c1ccc([N+](=O)[O-])cc1 (stereo not drawn) | -46%
37 | CSc1cccc(NC(=S)N2CCC(N(C)C3CCCCCC3)CC2)c1 | -62.9%
38 | O=c1cc(-c2ccc(O)cc2)oc2ccccc12 | 16.1%
39 | Cc1ccccc1OCC(=O)N(Cc1nnc(-c2ccc(Cl)cc2)o1)C(C)C | -53.5%
40 | OC(COc1ccc2ccccc2c1)CN1CCN(c2ccc(F)cc2)CC1 (stereo not drawn) | -28%
41 | O=C(CCCc1ccccc1)N1CCc2ccccc21 | 10.1%
42 | COC(=O)c1nn(-c2cccc(Cl)c2)ccc1=O | 6.98%
43 | CCCCCCCNC(=O)COc1ccc2c(c1)C(=O)CC(C)(C)O2 | -14.4%
44 | COCCN(C)Cc1nc(C(c2ccccc2)c2ccccc2)no1 | 3.28%

Row | SMILES | hERG current change (%, negative = inhibition) at 10uM
45 | Cc1cccc(Nc2ccccc2C(=O)O)c1C | 2.88%
46 | COc1cccc(OC)c1NC(=O)CN1CCC(NC(=O)c2cccc(F)c2)CC1 | 1.5%
47 | CC1CN(Cc2cc(=O)oc3cc(O)ccc23)CC(C)O1 (stereo not drawn) | -23.3%
48 | Cl.c1ccc(OCCOCCN2CCc3ccccc3C2)cc1 | -42.8%
49 | CC(=O)NC1CCN(CC(=O)Nc2cccc([N+](=O)[O-])c2)CC1 | 18.7%
50 | O=C(Nc1ccccc1-c1nnn(CC(=O)N2CCCc3ccccc32)n1)c1ccc(Cl)cc1 | 8.92%
51 | Cc1ccc(-c2ccc(=O)n(CCC(=O)NCc3ccccn3)n2)cc1 | -61%
52 | CS(=O)(=O)O.Cc1c(O)cccc1C(=O)N[C@@H](CSc1ccccc1)[C@H](O)CN1C[C@H]2CCCC[C@H]2C[C@H]1C(=O)NC(C)(C)C | -4.69%
53 | CCc1nc(NCCCN2CCOCC2)c2oc3ccccc3c2n1 | -26.6%
54 | CC(=O)c1ccc(N2CCN(C(=O)c3cccs3)CC2)c(F)c1 | -28.3%
55 | COCCCNC(=S)N1CCN(C(c2ccccc2)c2ccccc2)CC1 | 5.04%
56 | CC(O)CNc1nc2c(c(=O)n(Cc3ccc(Cl)c(Cl)c3)c(=O)n2C)n1C (stereo not drawn) | -17.3%
57 | O=C(NNC(=S)NCc1ccco1)c1ccc(Cl)s1 | 14.5%
58 | COCC(C)NS(=O)(=O)c1ccccc1 (stereo not drawn) | 12.7%
59 | COc1ccc(CNCC(O)COc2cccc3c2OC(C)(C)C3)cc1.Cl (stereo not drawn) | -60.5%
60 | CCOC(=O)C1(c2ccccc2)CCN(CCC(C#N)(c2ccccc2)c2ccccc2)CC1.Cl | -25%
61 | COc1ccc(-c2sc(NC(=O)c3ccc(C)cc3)nc2-c2ccc([N+](=O)[O-])cc2)cc1 | 9.66%
62 | Cn1cccc1Cc1nnc(SCC(=O)Nc2ccccc2F)n1-c1ccc(F)cc1 | -17.4%
63 | CC(=O)NC(Cc1ccc(F)c(F)c1)C(=O)NC1CCN(C(=O)c2ccc(C)cc2)CC1 (stereo not drawn) | -12.9%
64 | CCN(CC)CCN1C(=O)c2ccccc2NC1c1ccccc1F (stereo not drawn) | -46.3%
65 | CCOC(=O)c1c2c3c(cccc3n(C)c1=O)C(=O)c1ccccc1-2 | -71.8%
66 | Cc1cccc(OCC(=O)Nc2ccc(N3CCN(C(=O)c4ccco4)CC3)cc2)c1 | -28.1%

Row | SMILES | hERG current change (%, negative = inhibition) at 10uM
67 | O=C(CN1CCN(C(=O)c2ccccc2)CC1)Nc1ccccc1 | -20.1%
68 | Cc1ccc(O)c(C(=O)c2cnc3onc(-c4ccc(F)cc4)c3c2)c1 | 4.58%
69 | COC1CCCN(C(=O)c2ccc(OC3CCN(S(=O)(=O)N(C)C)CC3)cc2)C1 (stereo not drawn) | 8.14%
70 | Cc1cccc(CNc2ccc(C(CC(N)=O)NC(=O)c3cccc(Br)c3)cc2[N+](=O)[O-])c1 (stereo not drawn) | -19.8%
71 | Cn1c(=O)c2c(ncn2CC(=O)OCC(=O)Nc2ccccc2Cl)n(C)c1=O | 4.46%
72 | CC(=O)Nc1ccc(Sc2ncccc2C(=O)Nc2ccc(F)cc2)cn1 | 13.9%
73 | COCCNC(=O)C1CC2Cn3c(nc4ccccc43)C2N1C (stereo not drawn) | 11.2%
74 | COc1ccccc1C(=O)NCc1ccccn1 | 18.4%
75 | COc1ccccc1C(=O)NCC(=O)N1CC=C(c2ccccc2)CC1 | 6.76%
76 | O=C(c1ccc2c(c1)OCO2)C1CCCN(Cc2c(F)cccc2Cl)C1 (stereo not drawn) | -32.5%
77 | COC(=O)c1c(-c2c(Cl)cccc2Cl)noc1C(=O)NNC(=O)N(C)C | 4.36%
78 | COc1ccc(NC(=O)c2ccccc2OCc2c(C)noc2C)cc1OC | -37.5%
79 | COc1ccc(S(=O)(=O)CCC(=O)N2CCN(c3ccc(C(C)=O)cc3)CC2)cc1 | -45.9%
80 | c1ccc(NC2=NCCN2CCCC2CCCC2)cc1 | -53.4%
81 | O=C(NCc1ccco1)/C(=C/c1ccc([N+](=O)[O-])cc1)NC(=O)c1ccco1 | -69.5%
82 | Cc1ccccc1-c1nc(CS(=O)(=O)CC(=O)NCCN2CCCC2)c(C)o1 | -10.4%
83 | Cc1ccc(S(=O)(=O)Nc2ccc(S(=O)(=O)Nc3cc(C)nc(C)n3)cc2)cc1 | 23.3%
84 | Cc1cc([N+](=O)[O-])ccc1NC(=O)C(C)N1CCN(c2ccccn2)CC1 (stereo not drawn) | -71.4%
85 | CCC(Oc1ccccc1)C(=O)Nc1ccccc1N1CCCCC1 (stereo not drawn) | 5.6%
86 | O=C(CSc1nnc(-c2cccs2)n1C1CC1)NCC1CCCO1 (stereo not drawn) | -0.536%
87 | OCC1(CCOc2ccccc2)CCN(Cc2ccc(OC(F)F)cc2)CC1 | -79%
